Shiga toxin inh: inhibitors of Shiga toxin in Vero cells; Vero cells, Shiga toxin protein synthesis inhibition reporter; inhibition, % at 38.7 µM; 290,000 tested, 9.2% active; in the data active means inhibition mostly above about 28%, no sharp cut-off; inactive means mostly below about 43%
Pf growth 48h: inhibits P. falciparum growth in the first generation, 48 h. P. falciparum luciferase growth in erythrocytes, 48 h. Potency, µM (highest dose often 28.7 µM), usual class: inhibitors. 310,000 tested, 5.9% active. AID 504832
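Growth was read as firefly luciferase luminescence after a 48 h, 37 C, 5% CO2 exposure of compounds to reporter-bearing P. falciparum cultures (0.1% parasitemia, 2% hematocrit final) in Albumax-supplemented RPMI 1640.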
CHX counter: affects cycloheximide protein synthesis inhibition readout, counter-screen | max response, % | 300,000 tested, 12% active | cell reporter, cycloheximide protein synthesis inhibition counterscreen; in the data active means max response mostly above about 13%, no sharp cut-off; inactive means mostly below about 14%; further: read at 38.3 µM for the half of the compounds with a filed dose
HCMV antiviral: blocks human cytomegalovirus replication; AID 1259415; 410,000 tested, 4.5% active; activity change, negative = inhibition, % at 57.5 µM; HFF cells, HCMV-luciferase reporter, 72 h; stronger effect = lower value; in the data active means activity change below about -60%; inconclusive means no clear call, values can overlap the other calls; inactive means above about -39%
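Luciferase read-out from HCMV-luciferase-infected HFFs (MOI 1 PFU/cell) 72 h post infection at 37C; compounds added after 16 h cell attachment; activity normalized between buffer-only basal and Salinomycin (10uM) inhibitor controls.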
Pf growth 96h: P. falciparum growth inhibition at 96 hour, primary screen for plastid delayed-death inhibitors; 320,000 tested, 6.9% active; AID 504834; Potency, µM (top dose mostly 28.7 µM), usual class: inhibitors; P. falciparum luciferase reporter growth, 96 h
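Parasite growth measured via integrated firefly luciferase reporter in P. falciparum. Infected erythrocytes at 2% hematocrit, 0.05% parasitemia final were treated 96 hours at 37 C under 5% CO2, and luminescence was read.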
Numbers stand for hits; . = inactive; ? = inconclusive; / = no result shown; + = active, no number. Compounds with a hit are over-represented: about 20% of the library has one in this group of screens. Unless noted, the call rests on the fitted dose curve; in most records, active means well fitted inhibition curve with a large enough effect; inconclusive means small, poorly fitted or top-dose-only effect, or another doubt; inactive means no such curve, though single readings can be large or run the other way.

SMILES	Shiga toxin inh	Pf growth 48h	CHX counter	HCMV antiviral	Pf growth 96h
CCOc1ccc(CCNC(=O)c2ccc(C)c(-n3c(C)nc4cccnc43)c2)cc1OCC	/	/	/	.	/
O=C(Nc1cc(C(F)(F)F)ccc1Cl)C(Sc1nnc(-c2cccs2)o1)c1ccccc1 (centres undefined)	33.1	.	14.7	.	.
O=C(CN1CCN(c2ccccc2F)CC1)N1CCc2ccccc21	.	.	14	.	.
CCOC(=O)c1ccc(NC(=O)CSc2nc3cccnc3n2C)cc1	.	?	.	.	?
O=C(Oc1oc(-c2ccco2)nc1C=Nc1ccccc1)c1ccco1	39	.	16	/	.
CCOC(=O)Cc1csc(NC(=O)c2ccc(N3CCOCC3)cc2[N+](=O)[O-])n1	/	.	/	.	.
CSC[C@H]1CN(CCc2ccccc2)C(=O)[C@@H]1CC(=O)Nc1ccccc1	/	/	/	.	/
O=C(N/N=C/c1ccsc1)C1CC1	.	.	.	.	.
CCc1nc2nc(C)cc(Nc3ccc(OC)cc3OC)n2n1	/	/	/	.	/
Cc1nnc(SCC(=O)Nc2nccs2)o1	.	?	.	-61.3	13.1µM
Cn1c(SCc2nc3ccccc3[nH]2)nnc1-c1ccccn1	.	.	.	.	.
O=C(C=Cc1ccc2c(c1)OCO2)c1ccccc1	/	/	/	.	/
CCN(CC(=O)Nc1c(F)cccc1F)C(=O)COc1ccc2c(C)cc(=O)oc2c1	.	.	.	?	.
CC(C)(C)C(=O)COC(=O)C1CC(=O)N(c2ccccc2)C1 (centres undefined)	.	.	.	.	.
CCOC(=O)Cn1c(=O)oc2cc(S(=O)(=O)NCc3cccs3)ccc21	.	/	.	.	13µM
CCOc1ccc(-c2ccc(SCC(=O)NC3CCCCC3)nn2)cc1	.	.	16.7	.	.
O=C1c2[nH]nc(-c3ccccc3O)c2C(c2cccc(Cl)c2)N1Cc1ccco1 (centres undefined)	.	8.28µM	.	.	/
CN(C)/C=N/c1sc2c(c1C#N)CCC2	.	.	43.5	.	/
Cn1c2ccccc2c2cc(/C=C(\NC(=O)c3ccccc3)C(=O)O)ccc21	.	.	.	.	.
COCCN(CCOC)C(=O)CCn1c(=O)oc2ccccc21	.	.	.	.	1.2µM
CC1CCCCC1NC(=O)c1cccc(N2C(=O)C3C4C=CC(C4)C3C2=O)c1 (centres undefined)	.	.	.	?	.
CCCn1c(N)c(C(=O)COc2ccc(Br)cc2F)c(=O)n(C)c1=O	.	?	.	?	.
O=C(N/N=C/c1cc2c(cc1Br)OCO2)c1ccccn1	55	.	43	.	.
Cc1ccccc1C(=O)NNC(=S)Nc1cccc(C(F)(F)F)c1	.	.	27.7	.	?
Cc1ccc(C(=O)OCC(=O)N(C)c2ccccc2)cc1C	.	.	.	.	.
SMILES	Shiga toxin inh	Pf growth 48h	CHX counter	HCMV antiviral	Pf growth 96h
CCOc1ccc(CC(=O)Nc2c(C(=O)c3ccc(Cl)cc3)oc3ccccc23)cc1OCC	/	/	/	.	/
COc1cccc(/C=N/NC(=O)c2c(C)nc3ccc(Br)cn23)c1O	.	11.7µM	.	/	.
CC(=O)Nc1nc2cc3c(cc2s1)OCCO3	29.2	.	44.2	.	.
CCOc1ccc(N2CC(=O)N(c3ccc(OCC)cc3)CC2=O)cc1	.	.	.	.	.
COc1ccc(Br)cc1C1=CC(=O)C[C@H](c2ccc(F)cc2)C1	/	/	/	.	/
Cc1ccccc1-n1nc(-c2cccnc2)cc1C(=O)NN	.	.	.	.	.
O=C(Nc1ccc(Cl)cc1C(F)(F)F)C(Sc1nnc(-c2cccs2)o1)c1ccccc1 (centres undefined)	88.7	.	29.1	.	?
COc1ccc(CC(=O)O/N=C(\N)Cc2cccc3ccccc23)cc1	.	?	.	.	12µM
COc1cccc(-c2nn(C)c3sc(C(=O)NCc4ccco4)cc23)c1	.	7.38µM	.	.	.
CCOC(=O)c1cccc(NC(=O)Cn2nc3c(cc2=O)CCCC3)c1	/	/	/	.	/
COc1ccc(CNC(=O)CC[C@H]2O[C@@H](n3cc(C)c(=O)[nH]c3=O)C[C@@H]2O)cc1	/	/	/	.	/
CCOc1ccc(CCNC(=O)Cn2c(=O)oc3ccccc32)cc1OCC	.	8.3µM	.	.	/
O=C(Cn1c(=O)oc2ccccc21)Nc1nc(-c2ccc(Br)cc2)cs1	.	.	.	-60.5	.
O=C(CCc1ccccc1)Nc1nccs1	/	.	20.3	.	.
O=C(COC(=O)c1ccc(CO)cc1)Nc1ccc(OC(F)F)cc1	.	.	.	.	.
CN(C)/C=N/c1sc2c(c1C#N)CCCCC2	20.0	.	56.5	.	.
Cc1ccc2nc(NC(=O)[C@H](C)N3C(=O)C4CC=CCC4C3=O)sc2c1 (some centres undefined)	37	.	33	.	.
COc1ccc(Cn2nnnc2CN2CCC(c3nc4ccccc4s3)CC2)cc1	.	12µM	.	-70	.
COCCCN1C(=O)c2[nH]nc(-c3ccccc3O)c2C1c1ccc(OCc2ccccc2)cc1 (centres undefined)	/	/	/	-95.8	/
CCOc1ccc(-n2c(Cc3cc(=O)[nH]c(=O)[nH]3)nnc2SC(C)C)cc1	.	.	.	.	?
COc1ccc(C)cc1NC(=O)C(Sc1nnc(-c2cccs2)o1)c1ccccc1 (centres undefined)	.	?	.	.	?
Cc1ccc(S(=O)(=O)/N=C2/C=C(Sc3ncn[nH]3)C(=O)c3ccccc32)cc1	.	1.47µM	33.0	/	.
O=C(CC1S/C(=N/N=C/c2cccs2)NC1=O)Nc1ccc(Cl)cc1 (centres undefined)	.	.	.	.	1.85µM
COc1ccc(C(CNC(=O)c2ccc(Cl)c(NC(=O)c3cccs3)c2)N2CCCC2)cc1 (centres undefined)	/	10µM	/	.	8.3µM
COc1ccc(-c2cc(=O)oc3cc4occ(C)c4cc23)cc1	.	?	.	.	0.828µM
SMILES	Shiga toxin inh	Pf growth 48h	CHX counter	HCMV antiviral	Pf growth 96h
CN(CCOC(=O)/C=C/c1ccco1)Cc1ccccc1	.	.	.	.	.
CCOc1cc(C(=O)N2CCN(C/C=C/c3ccccc3)CC2)cc(OCC)c1OCC	.	/	.	.	5.22µM
COc1ccc(-c2cc(C(=O)N/N=C/c3cc(OC)c(OC)cc3OC)c3ccccc3n2)cc1	/	/	/	.	/
COc1ccc2c3c(n(C)c2c1)[C@H](CO)N(C(C)=O)CC31CCN(C(=O)C2CCOCC2)CC1	/	/	/	.	/
COc1cccc(CNC(=O)CCc2nc3cc(S(=O)(=O)N4CCOCC4)ccc3n2C)c1	/	.	/	.	?
Cc1cccc(OC(=O)c2cc(-c3ccc(C)c(C)c3)on2)c1	/	/	/	.	/
COCCNC(=O)CSc1nnc(NC(=O)Nc2ccc(C)cc2)s1	/	/	/	.	/
O=C(O)COc1ccccc1/C=N/NC(=O)c1cc(-c2ccccc2)nc2ccccc12	.	.	.	+	.
COc1ccc(/C(C)=N/NC(=O)c2sccc2-n2cccc2)cc1	.	.	.	.	.

Screening data from PubChem.
